tim23-1 inh: growth inhibitors of tim23-1 mutant yeast, primary screen, luminescence, uHTS | S. cerevisiae tim23-1 growth, BacTiter-Glo luminescence, 24 h | inhibition, % at 20 µM | 330,000 tested, 1.3% active | AID 463212, 2010;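 active = growth inhibition of the mutant yeast at or above 50%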;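 note: temperature-sensitive mutant grown at 25 °C; plate controls were DMSO-treated mutant yeast for no effect and medium wells lacking yeast for full effect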
tim10-1 inh: growth inhibitors of tim10-1 mutant yeast, primary screen, luminescence, uHTS; 330,000 tested, 2.2% active; inhibition, % at 20 µM; S. cerevisiae tim10-1 ts strain growth, BacTiter-Glo, 24 h;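 active = inhibition of at least 40%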;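 note: mutant grown at 25 °C; 0% = DMSO wells with yeast and 100% = wells holding no yeast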
MPTP block: mitochondrial permeability transition pore inhibitors, primary screen, biochemical, isolated mouse mitochondria, absorbance; Ca2+ swelling absorbance, 30 min; inhibition, % at 10 µM; 360,000 tested, 1.4% active;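 active = inhibition of 50% or more, scaled per plate between neutral and stimulator controls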;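 note: 0% = DMSO wells given calcium and 100% = 1 mM EGTA wells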
TIM10 inh: growth inhibitors of isogenic TIM10 control yeast, primary screen, counter-screen for tim10-1 yeast inhibitor project, luminescence, uHTS; S. cerevisiae TIM10 strain growth, BacTiter-Glo luminescence, 24 h; inhibition, % at 10 µM; 330,000 tested, 1.4% active; AID 463195, 2010;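 active = inhibition of 40% or more at the single tested concentration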;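 note: wild-type TIM10 isogenic control strain grown at permissive 25 °C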
Mdm2-MdmX inh: inhibitors of human Mdm2-MdmX association, primary screen, cell-based, luminescence, split luciferase, SaOS-2, uHTS | 330,000 tested, 3% active | SaOS-2 split-luciferase Mdm2/MdmX complementation | AID 485346, 2010 | inhibition, % at 8 µM | Protein Mdm4 (Homo sapiens) + E3 ubiquitin-protein ligase Mdm2 (Homo sapiens), …;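 active = inhibition of at least 50% at 8 µM in the primary screen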
Target sequence (O15151 whole entry, looked up): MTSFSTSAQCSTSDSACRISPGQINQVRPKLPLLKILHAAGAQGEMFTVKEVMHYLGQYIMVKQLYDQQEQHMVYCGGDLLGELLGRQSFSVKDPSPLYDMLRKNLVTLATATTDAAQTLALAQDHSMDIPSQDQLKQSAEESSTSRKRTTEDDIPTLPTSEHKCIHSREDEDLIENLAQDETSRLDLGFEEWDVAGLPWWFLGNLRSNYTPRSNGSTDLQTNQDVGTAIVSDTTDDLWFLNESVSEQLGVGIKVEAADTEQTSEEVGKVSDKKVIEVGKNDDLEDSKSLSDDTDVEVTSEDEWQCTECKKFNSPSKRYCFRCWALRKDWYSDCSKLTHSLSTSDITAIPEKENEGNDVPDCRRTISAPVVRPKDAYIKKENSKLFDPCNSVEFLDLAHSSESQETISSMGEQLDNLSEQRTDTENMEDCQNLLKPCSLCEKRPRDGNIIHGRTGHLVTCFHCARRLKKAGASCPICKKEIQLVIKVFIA
Target sequence (Q00987 whole entry, looked up): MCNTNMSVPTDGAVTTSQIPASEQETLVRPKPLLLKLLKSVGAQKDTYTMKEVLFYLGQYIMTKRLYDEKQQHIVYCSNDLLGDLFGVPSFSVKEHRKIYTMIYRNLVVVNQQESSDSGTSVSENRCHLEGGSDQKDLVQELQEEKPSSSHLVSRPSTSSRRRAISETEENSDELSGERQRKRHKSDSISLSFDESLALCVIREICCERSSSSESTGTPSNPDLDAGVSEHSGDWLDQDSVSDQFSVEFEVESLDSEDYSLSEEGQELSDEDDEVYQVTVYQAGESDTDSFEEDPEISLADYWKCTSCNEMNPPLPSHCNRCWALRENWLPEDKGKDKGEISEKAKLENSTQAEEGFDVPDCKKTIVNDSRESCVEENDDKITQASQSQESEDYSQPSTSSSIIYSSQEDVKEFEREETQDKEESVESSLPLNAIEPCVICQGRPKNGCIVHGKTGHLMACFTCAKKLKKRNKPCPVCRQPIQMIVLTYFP
Mdm2-MdmX conf: Mdm2-MdmX complex disruptors, retested hits, confirmation, luminescence, single concentration; shares compounds with Mdm2-MdmX inh; Mdm2-MdmX binding, luminescent assay; inhibition, % at 8 µM; 10,000 tested, 55% active; in the data active = inhibition above about 40%
Full FLuc ctr: full-length luciferase signal inhibition, confirmation, counter-screen for Mdm2/MdmX interaction inhibitor project, cell-based, single concentration, SaOS-2. SaOS-2 full-length luciferase counterscreen, luminescence. AID 504607, 2011. shares compounds with Mdm2-MdmX inh. 6,200 tested, 77% active. inhibition, % at 8 µM;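 active = mean inhibition at 8 µM reaching about 37%, which flags the compound as non-specific, limit read from the data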;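 note: p53-null SaOS-2 cells with luciferase driven by a doxycycline-inducible promoter; compound on cells about two nights before reading with doxycycline added after day one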
Starred values were filed as active, the others as inactive; x = no result shown. Most compounds without a hit are left out; they make up all but 6.3% or so of the library.

SMILES | tim23-1 inh | tim10-1 inh | MPTP block | TIM10 inh | Mdm2-MdmX inh | Mdm2-MdmX conf | others
O=C(CSc1nc2ccc(Nc3nc(N4CCOCC4)nc(N4CCOCC4)n3)cc2s1)Nc1ccccc1F | 3 | -2 | 1 | -9 | 91* | 26
CCn1c(=O)c2c(nc3n2CCCN3Cc2ccccc2)n(C)c1=O | 14 | 28 | 0 | -12 | 15 | x
COc1cc(NC(=S)Nc2ccccn2)c(OC)cc1Cl | -15 | 22 | 2 | 0 | 8 | x
CCOC(=O)C(C)(C)N(Cc1cccc(C)c1)S(=O)(=O)c1cccc([N+](=O)[O-])c1 | 21 | 29 | 1 | 22 | 14 | x
COc1ccc(C2c3c(ncn(CCN4CCOCC4)c3=N)Oc3ccc4ccccc4c32)cc1OC (centres undefined) | 13 | 2 | -1 | 7 | 64* | 38 | Full FLuc ctr=59*
O=C(CNc1ccc2ccccc2c1)N/N=C/C=C/c1cccc([N+](=O)[O-])c1 | 8 | -18 | 1 | 2 | 82* | 12
Cc1nn(-c2ccc(F)cc2)c2nc(N)c(C#N)c(-c3ccc(O)c(O)c3)c12 | -8 | 12 | 7 | -3 | 61* | 29
O=C1CC(c2ccc3c(c2)OCCO3)Oc2ccccc21 (centres undefined) | 20 | 29 | -1 | 15 | -78 | x
C=CCNc1nc2c(c(=O)[nH]c(=O)n2C)n1CC(O)COc1ccc2ccccc2c1 (centres undefined) | 0 | -4 | 0 | 3 | 59* | 20
c1nc(NCc2ccc3c(c2)OCO3)c2cc(-c3ccoc3)ccc2n1 | 14 | 4 | -2 | 12 | 81* | 75* | Full FLuc ctr=51*
Cc1c(Cl)cccc1N/C(SCC(=O)N1CCCCCC1)=C(/C#N)c1nc2ccccc2s1 | 40 | 29 | 16 | 28 | 91* | 66* | Full FLuc ctr=36
Cc1cc2nc(-c3ccc(C#N)cc3)c(Cc3ccsc3)n2c(C)c1Br | x | x | 0 | x | x | x
COc1ccc(-c2cc(C(F)F)n3ncc(C(=O)Nc4c(C)n(C)n(-c5ccccc5)c4=O)c3n2)cc1 | 9 | 3 | -1 | 7 | 11 | x
CC(C)C[C@H]1CN(CCCC[C@@H]2CNC(=O)C(=O)N2CC2CCCCC2)C(=O)C(=O)N1CCc1ccccc1 | x | x | -2 | x | x | x
O=C(O)c1cccc(-c2ccc(/C=N/NC(=O)C3COc4ccccc4O3)o2)c1 (centres undefined) | 16 | -4 | 2 | -5 | -22 | x
CC(C)(C)c1ccc(CC(=O)N2CCC2(C)C(=O)Nc2cccc3cccnc23)cc1 (centres undefined) | x | x | 0 | x | x | x
Cc1cc(OCC(=O)Nc2ccccn2)c2c(C)c(C)c(=O)oc2c1 | -9 | 5 | -3 | -10 | 52* | -5
CN(C)Cc1csc(NC(=O)Nc2ccccc2Cc2ccccc2)n1 | x | x | 3 | x | x | x
CCOC(=O)c1c(C)[nH]c(C(=O)OCC(=O)Nc2cc(C)ccc2OC)c1C | -11 | 20 | 0 | -4 | 99* | 6
CN1CCN(c2ncnc3c2ncn3[C@H]2CN(Cc3cccnc3)C[C@@H](CO)O2)CC1 | x | x | -2 | x | x | x
COc1ccc(NC(=O)Nc2ccc3c(c2)C(=O)N([C@H](C)CO)C[C@H](C)[C@@H](CN(C)S(=O)(=O)c2ccc(OC)cc2)O3)cc1 | 10 | 17 | 1 | 3 | 18 | x
CN1CCN(C(=O)C[C@@H]2C=C[C@H](NS(=O)(=O)c3cccc(F)c3)[C@@H](CO)O2)CC1 | x | x | 2 | x | x | x
CCOC(=O)c1[nH]c(C)c(C(=O)OCC(=O)N2CCc3ccccc32)c1C | 13 | 5 | -2 | 8 | -1 | x
O=C(Nc1ccc(F)cc1F)c1cccc(C(=O)Nc2ccc(F)cc2F)n1 | -9 | -7 | -2 | -9 | 95* | 87* | Full FLuc ctr=50*
C/C(=N\NC(=O)C(C)Oc1ccc([N+](=O)[O-])cc1)c1ccccn1 (centres undefined) | 23 | 20 | 2 | 12 | 54* | 32
SMILES | tim23-1 inh | tim10-1 inh | MPTP block | TIM10 inh | Mdm2-MdmX inh | Mdm2-MdmX conf | others
CCCC1/C(=N/O)CC(c2ccccc2)NC1c1ccccc1 (centres undefined) | 11 | 0 | 0 | -20 | 59* | 62* | Full FLuc ctr=64*
O=C1O[C@@H](c2ccccc2)C[C@@H](O)C(=O)CCCCc2ccccc21 | x | x | 1 | x | x | x
O=C(O)CN1C(=O)/C(=C/c2ccc(N3CCCCC3)o2)SC1=S | 13 | 0 | 1 | 6 | 10 | x
COCCOC(=O)c1[nH]c2c(c1C)C(=O)CC(c1ccccc1)C2 (centres undefined) | 24 | 26 | -2 | 8 | 62* | 60* | Full FLuc ctr=73*
Cc1cccc2sc(NNC(=O)c3ccc(S(=O)(=O)N4CC(C)CC(C)C4)cc3)nc12 (centres undefined) | 32 | 9 | 28 | -12 | 88* | 87* | Full FLuc ctr=55*
CCOC(=O)C1CCN(C(=O)c2[nH]c(C(F)(F)F)nc2-c2ccccc2)CC1 | x | x | 1 | x | x | x
NCCCC[C@H]1CN=C(N)N1CC1CCCCC1 | -12 | -18 | 2 | -6 | 1 | x
COc1cc(/C=C2\CC(C(C)(C)C)C/C(=C\c3cc(OC)c(OC)c(OC)c3)C2=O)cc(OC)c1OC (centres undefined) | 8 | 25 | 0 | 7 | 97* | 99* | Full FLuc ctr=55*
Cc1cc(C)cc(NC(=O)NCC2CCN(Cc3cc(C)ccc3C)CC2)c1 | 17 | -6 | 1 | 14 | 50* | 36
C[C@]12C(=O)N(c3ccc(C(F)(F)F)cc3)C(=O)N1[C@H]1c3ccccc3OC[C@@H]1[C@H]2c1ccccc1 | 25 | 14 | 3 | 16 | 57* | 8
Oc1cccnc1SCc1ccccc1 | 9 | -23 | -1 | -3 | 7 | x
COc1ccccc1NC(=O)N1CCC(c2nc3cc(C)c(C)cc3[nH]2)CC1 | 12 | -3 | -1 | 0 | 57* | 70* | Full FLuc ctr=72*
CC(CC(=O)O)CC(=O)Nc1cc(C(F)(F)F)cc(C(F)(F)F)c1 (centres undefined) | 2 | -11 | 2 | -16 | 1 | x
COc1ccc(OC)c(-c2cc(C(=O)N3CCN(c4ncccn4)CC3)c3ccccc3n2)c1 | 21 | 22 | -6 | 31 | 38 | x
Cc1nc2cc3c(=O)n(C)cnc3cc2n1Cc1ccccc1 | x | x | -1 | x | x | x
CC1(C(=O)Nc2cccc3cccnc23)CCN1Cc1cccc2c1OCO2 (centres undefined) | x | x | -1 | x | x | x
COc1cc(C=C(C#N)c2ccc([N+](=O)[O-])cc2)ccc1O | x | x | 2 | x | x | x
COc1cccc(OC)c1OCc1cc(C2C3CCCC=C3C(C#N)=C(N)C2(C#N)C#N)c(C)cc1C (centres undefined) | 19 | 35 | -4 | 21 | 51* | 1
N=c1sccn1CC(=O)Nc1cccc(S(N)(=O)=O)c1 | 15 | 7 | 0 | 22 | -21 | x

Screening data as filed in PubChem BioAssay.
